Measurements: PubChem BioAssay AID504832 (National Center for Advancing Translational Sciences (NCATS), 2011)
In all, about 310,000 compounds went through this assay and about 18,000 (5.8%) were called active. Where a call stands in place of a potency, no number is given. Another 22% or so got no clear call; they are omitted. The call rests on the fitted dose curve; in most records, active means well fitted inhibition curve with a large enough effect; inconclusive means small, poorly fitted or top-dose-only effect, or another doubt; inactive means no such curve, though single readings can be large or run the other way. For the sample, actives were picked, then their nearest neighbours and some compounds at random.

Assay: Primary qHTS for delayed death inhibitors of the malarial parasite plastid, 48 hour incubation
Settings: P. falciparum luciferase growth in erythrocytes; series mostly up to 28.7 µM
From the text: The goal of this screen is to discover new antimalarial compounds that act by inhibiting the development of the apicoplast in the malarial parasite Plasmodium falciparum. The biochemical processes that make this organelle essential for erythrocytic stage parasites are not well understood. However, antibiotics such as azithromycin and tetracycline, which target the apicoplast translational machinery, have a potent antimalarial effect.
We have developed a cell-based assay that measures parasite growth based on the expression of an integrated copy of a firefly luciferase reporter. To detect small molecules that cause this "delayed death" phenotype, erythrocytes infected with the luciferase-expressing parasites were incubated with compounds for either one or two generations, corresponding to 48 and 96 hours, respectively. Compounds that inhibit parasite growth in the second generation, but not the first, should be enriched in antimalarials that target the apicoplast. Growth inhibition is detected by a decrease in luciferase activity.
Assay Provider: David Fidock and Eric Ekland, Columbia University
Keywords: NIH Roadmap, MLPCN, MLI, MLSMR, qHTS, NCGC, qHTS, malaria, luciferase, viability
Four microliters of culture medium (RPMI 1640 with 0.5% w/v Albumax (GIBCO), 24 mM sodium bicarbonate and 10 ug/mL gentamycin) were dispensed by a Multi-drop Combi into white solid 1536-well plates (Grenier) and 23 nL compound was added by a pin tool. Four microliters of infected erythrocytes (2% hematocrit, 0.1% parasitemia final concentration) in culture medium were dispensed and the plates incubated for 48 hours at 37 C in 5% CO2. Two microliters of luciferase detection reagent was added and luminescence was detected by a ViewLux (PerkinElmer) reader.
Potency means the concentration at half of the fitted maximal effect.

Row | Compound | Potency
1 | Cc1ccc(CNC(=O)CSc2nnc3c(n2)[nH]c2ccc(F)cc23)cc1 | inactive
2 | CSc1ncccc1C(=O)Nc1ccc(C)cn1 | inactive
3 | NC(=O)c1ccsc1NC(=O)COC(=O)Cc1n[nH]c(=O)c2ccccc12 | inactive
4 | CC(C)N(Cc1ccccc1)C(=O)COC(=O)c1ccccc1SCC(=O)N1CCCC1 | inactive
5 | O=c1c2ccccc2nc(/C=C/c2ccc(F)cc2)n1-c1ccccc1O | 13.1 µM (active)
6 | CCOC(=O)c1c(NC(=O)CSc2nccc(=O)[nH]2)sc(C)c1C | inactive
7 | Cc1cccc(C(=O)NCC(=O)OCC(=O)N2CC3(C)CC2CC(C)(C)C3)c1 (centres undefined) | inactive
8 | CC(=O)Nc1ccc(NC(=O)C2CCCN2S(=O)(=O)c2cccc(C(F)(F)F)c2)cc1 (centres undefined) | inactive
9 | O=C(NC1(C(F)(F)F)NC(=O)N(C2CCCCC2)C1=O)c1ccco1 (centres undefined) | inactive
10 | O=S(=O)(c1cccc(-c2nnc(SC(F)F)n2-c2ccccc2)c1)N1CCCCC1 | 11.7 µM (active)
11 | O=C(N/N=C/c1ccc(O)c2ccccc12)c1cccnc1 | inactive
12 | CC(=O)N1CCN(C(=O)C2(NC(=O)Nc3ccc(C)cc3)CCCCC2)CC1 | inactive
13 | C[n+]1ccc(/C=C/c2c[nH]c3ccccc23)cc1 | 0.738 µM (active)
14 | Cc1ccccc1N1CCN(CCCN2C(=O)C3CCCCN3C2=O)CC1 (centres undefined) | inactive
15 | COc1ccc2nc(NC3=NCN(CC4CCCO4)CN3)nc(C)c2c1 (centres undefined) | 11.7 µM (active)
16 | Cc1cccc([C@@H]2[C@@H]3C(=O)N(C)C(=O)[C@@H]3[C@@H]3C(=O)Nc4ccccc4C(=O)N23)c1 | inactive
17 | Cc1ccc(Cn2c(C)nc3c(c2=O)c2nc4ccccc4nc2n3Cc2ccco2)cc1 | 5.86 µM (active)
18 | Oc1cc2c(cc1CN1CCN(c3ccccc3)CC1)OCO2 | inactive
19 | Cc1nnnn1/C(=C\c1ccccc1)C(=O)OCC(=O)N1CC2(C)CC1CC(C)(C)C2 (centres undefined) | 11.7 µM (active)
20 | O=C(N/N=C/c1c[nH]c2ccccc12)c1ccccc1O | inactive
21 | Cc1ccc2c(c1)N(CC(=O)N1CCC(O)CC1)C(=O)CO2 | inactive
22 | COc1ccccc1CNC(=O)c1ccc(N(C)S(=O)(=O)c2ccc(C)cc2)cc1 | inactive
23 | O=C(NC1CCC(O)CC1)c1ccccc1OCc1ccc(F)cc1 (centres undefined) | inactive
24 | C=CCC(NC(=O)Cc1ccccc1)C(=O)NCCC (centres undefined) | inactive
25 | COc1ccc(CNC(=O)COC(=O)/C=C/c2ccc(S(=O)(=O)N3CCOCC3)cc2)cc1 | inactive
26 | CC(C)(C)c1cc(NC(=O)NN2CCOCC2)nn1-c1c(Cl)cc(Cl)cc1Cl | 10.4 µM (active)
27 | O=C(Nc1ccccc1N1CCCCC1)c1cccc(F)c1 | inactive
28 | CC(OC(=O)CNC(=O)c1ccc(Cl)c([N+](=O)[O-])c1)C(=O)NCc1ccco1 (centres undefined) | inactive
29 | Cc1ccc(NC(=O)C(CC(=O)O)C2CCCO2)c(C)c1 (centres undefined) | inactive
